Results: PubChem BioAssay AID720517 (National Center for Advancing Translational Sciences (NCATS), 2013)
Inconclusive results are not listed. Unmarked numbers belong to inactive results. Calls follow the shape of the dose curve; as a rule, active = well fitted activation curve with a large enough effect; inconclusive = small, poorly fitted or top-dose-only effect; inactive = flat fitted curve, though single readings scatter.

test: qHTS for Inhibitors of Cell Surface uPA Generation: FP59 Counterscreen for Cherry-picked Compounds; conditions: FP59 anthrax toxin cytotoxicity counterscreen, cells; series mostly up to 115 µM; activity (protection from FP59): at the top concentration; also: 0% is about no effect

Compound | activity (protection from FP59)
S=C(Nc1ccccc1Oc1ccccc1)NC1CCCC1 | -1.16%
CCN(CC)S(=O)(=O)c1ccc(C(=O)Nc2nnc(COC)o2)cc1 | -0.922%
CC1C2=C(CC(C)(C)CC2=O)NC2=C1C(=O)CC(C)(C)C2 | -1.24%
COc1ccc(NS(=O)(=O)c2c(C)n(C)c(=O)n(C)c2=O)cc1OC | -1.51%
Cc1ccc(NC(=O)CS(=O)Cc2nc(-c3ccc(C)cc3)oc2C)cc1 (stereo unspecified) | -0.34%
C[C@@]12C(=O)N(CC3CCCO3)CC(=O)N1[C@H]1c3cc(Cl)ccc3OC[C@@H]1[C@@H]2c1ccccc1 (stereo partly specified) | 4.34%
CC(=O)Nc1ccc(NC(=O)CCCCCN2C(=O)c3ccccc3C2=O)cc1 | -1.56%
CCN(CC)S(=O)(=O)c1cc(NC(=O)COC(=O)C2CCC2)ccc1C | -1.44%
CC1CCC(NC(=O)c2nn(C)c3c2CS(=O)(=O)c2ccccc2-3)CC1 (stereo unspecified) | -1.25%
O=C(NCCCn1ccnc1)C(=O)NCC(c1cccnc1)N1CCN(c2ccc(F)cc2)CC1 (stereo unspecified) | 0.365%
CC(C)(C)OC(=O)NCCCCCNC(=O)c1[nH]cnc1C(=O)Nc1ccc(Cl)cc1 | -1.08%
Cc1ccc(C(CC(=O)N2CCCC2)c2ccccc2)c(O)c1 (stereo unspecified) | -0.648%
O=C(CCCC(=O)N1CCN(c2ccccc2F)CC1)c1ccccc1 | -1.35%
C#CCOCCOCCOCCNc1nc(N2CCOCC2)nc(N2CCN(C(=O)[C@H](CCC(=O)O)n3cc([C@@H](N)CCCCN)nn3)CC2)n1 | -1.42%
COc1ccc([C@H]2CC(=O)C=C(c3ccc(CNC(=O)OC(C)(C)C)cc3)C2)cc1 | 3.35%
COc1cccc2c1Oc1ncccc1N(C(=O)CCC(=O)NCc1ccc(C)cc1)C2 | -1.2%
